Inconclusive results are not listed. The source made the active and inactive calls. Calls follow the shape of the dose curve; as a rule, active = well fitted curve in the direction sought with a large enough effect; inconclusive = small, poorly fitted or top-dose-only effect, or another doubt; inactive = no such curve, though single readings can be large; an effect the other way counts as inactive or inconclusive.
What was measured:
[1] = system: HEK293; assay: Cytotoxic Profiling of Annotated Libraries Using Quantitative High-Throughput Screening (AID 1296008); conditions: Five cell lines viability, CellTiter-Glo ATP luminescence, 48-72 h; max response: hits give low values; also: nearly all actives have a fitted effect of over 60% in size; also: potency is read from the fitted curve at half-maximal effect; as to max response: % is scaled to controls: 0 for no effect and ±100 for the full control effect
How it was run: (§1)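 Cytotoxicity was measured as CellTiter-Glo ATP luminescence, read after 10 min at room temperature. Compound treatment of the cells lasted 48 or 72 hr at 37 degrees Celsius in a qHTS format.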

[2] = system: HaCat; assay: as above; conditions: Five cell lines viability, CellTiter-Glo ATP luminescence, 48-72 h; max response: hits give low values
How it was run: as §1

[3] = system: KB-3-1; assay: as above; conditions: Five cell lines viability, CellTiter-Glo ATP luminescence, 48-72 h; max response: hits give low values
How it was run: as §1

[4] = system: NIH3T3; assay: as above; conditions: Five cell lines viability, CellTiter-Glo ATP luminescence, 48-72 h; max response: hits give low values
How it was run: as §1

[5] = system: HACAT; assay: qHTS assay to identify novel small-molecules to repurpose for Merkel cell carcinoma treatment (AID 1296009); conditions: MCC and control cell lines, CellTiter-Glo viability, 72 h; series mostly up to 44.8 µM; also: nearly all actives have a fitted effect of over 60% in size
How it was run: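 After compound transfer in DMSO, plates were kept 72 hr at 37 degree celsius. Luminescent ATP signal from CellTiter-Glo served as viability measure, normalized against DMSO and no-cell controls.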

[6] = system: C33A; assay: Primary qHTS to identify gynecologic anti-cancer compounds using libraries of approved drugs and bioactive compounds (AID 1345084); conditions: Gynecologic cancer cell panel viability, ATPlite luminescence, 48 h; series mostly up to 57.5 µM; also: % is scaled to controls: 0 for no effect and ±100 for the full control effect; nearly all actives have a fitted effect of over 55% in size
How it was run: (§2)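 Measured: luminescence after ATPlite addition (15 min, RT). Exposure: 48 h, 37 C, 5% CO2.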

[7] = system: CAOV3; assay: as above; conditions: Gynecologic cancer cell panel viability, ATPlite luminescence, 48 h; series mostly up to 57.5 µM
How it was run: as §2

[8] = system: CASKI; assay: as above; conditions: Gynecologic cancer cell panel viability, ATPlite luminescence, 48 h; series mostly up to 57.5 µM
How it was run: as §2

[9] = system: Es-2; assay: as above; conditions: Gynecologic cancer cell panel viability, ATPlite luminescence, 48 h; series mostly up to 57.5 µM
How it was run: as §2

[10] = system: HeLa; assay: as above; conditions: Gynecologic cancer cell panel viability, ATPlite luminescence, 48 h; series mostly up to 57.5 µM
How it was run: as §2

[11] = system: JEG-3; assay: as above; conditions: Gynecologic cancer cell panel viability, ATPlite luminescence, 48 h; series mostly up to 57.5 µM
How it was run: as §2

[12] = system: Hek293T; assay: as above; conditions: Gynecologic cancer cell panel viability, ATPlite luminescence, 48 h, control line for the selectivity index; series mostly up to 57.5 µM
How it was run: as §2

COc1cc(OC)cc(C(=O)Nc2ccc(Cl)c(-c3nc4ccc(N(C)C)cc4[nH]3)c2)c1
inactive: outcome [2] | max response [3] 2.52% | max response [4] -0.734% | Potency [5] | Potency [6] | Potency [7] | Potency [8] | Potency [9] | Potency [10] | Potency [11]
active: Potency [1] 10.3 µM

COc1ncc2cc(C(=O)Nc3cc(C(=O)NCc4cccc(Cl)c4)ccc3Cl)c(=O)[nH]c2n1
inactive: max response [1] -14.6% | outcome [2] | max response [4] -0.237% | Potency [5] | Potency [6] | Potency [7] | Potency [8] | Potency [9] | Potency [12] | Potency [11]
active: Potency [3] 4.11 µM

COc1c(/C=C/C(C)(C)O)ccc2c1C(=O)OCc1cc(C)cc(O)c1O2
inactive: max response [1] -114% | outcome [2] | max response [3] -23.3% | max response [4] 2.57% | Potency [5] | Potency [6] | Potency [7] | Potency [8] | Potency [9] | Potency [10] | Potency [11]

C[C@@H]1O[C@@H](O[C@@H]2[C@@H](O)[C@H](O[C@H]3CC[C@@]4(C)C(CC[C@]5(C)C4CC=C4[C@@H]6CC(C)(C)CC[C@]6(C(=O)O[C@@H]6O[C@H](CO)[C@@H](O)[C@H](O)[C@H]6O)CC[C@]45C)C3(C)C)O[C@H](C(=O)O)[C@H]2O)[C@H](O)[C@H](O)[C@H]1O (stereo partly specified)
inactive: max response [1] 3.46% | outcome [2] | max response [3] 4.23% | max response [4] 4.82% | outcome [5] inactive [at 9.27 µM] | activity change, negative = cytotoxicity [6] -0.88% [at 11.6 µM] | activity change, negative = cytotoxicity [8] 17% [at 11.6 µM] | activity change, negative = cytotoxicity [9] 6.6% [at 11.6 µM] | activity change, negative = cytotoxicity [10] 2.44% [at 11.6 µM] | activity change, negative = cytotoxicity [12] 5.01% [at 11.6 µM] | activity change, negative = cytotoxicity [11] 4.87% [at 11.6 µM]

C=C1CCC[C@]2(C)CC[C@@H](C(=C)C(=O)O)[C@H](O)[C@@H]12
inactive: max response [1] -1.48% | outcome [2] | max response [3] 1.72% | max response [4] -0.289% | Potency [5] | Potency [6] | Potency [8] | Potency [9] | Potency [10] | Potency [12] | Potency [11]

C=C1C(OC2OCC(O)C(O)C2O)CC2C(C)(C)C(O)CCC2(C)C1CC/C(C)=C\CO (stereo unspecified)
inactive: max response [1] -24.4% | outcome [2] | max response [3] 3.38% | max response [4] 1.42% | Potency [5] | Potency [6] | Potency [8] | Potency [9] | Potency [10] | Potency [12] | Potency [11]
